Compounds with a hit are over-represented: about 12% of the library has one in this group of screens.
Sfp PPTase inh: Sfp phosphopantetheinyl transferase inhibition | Q9F4F7 | Potency, µM, inactives show largest response in the series, negative = inhibition, actives largely listed as inhibitors | 3.5% of 310,000 active | Biochemical Sfp PPTase activity, qHTS;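 note: the enzyme is Sfp with the accession as filed and its product quenches rhodamine fluorescence; 0% = enzyme reaction without inhibitor and -100% = no enzyme wells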
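Fluorescence-quenching assay with 15 nM Sfp, 5 uM rhodamine-CoA and 12.5 uM BHQ-2-labelled ybbR peptide in pH 7.6 Hepes/MgCl2 buffer. Enzyme was pre-incubated with compound for 15 min at room temperature. Rate was taken from the 30-min fluorescence change (525/598 nm).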
BAZ2B inh: BAZ2B (human) inhibition | Q9UIF8 | Potency, µM (series often up to 114 µM), for inactives: at the highest dose activity change, negative = inhibition, actives largely listed as inhibitors | AlphaScreen BAZ2B-H3K14Ac peptide displacement | 4.4% of 360,000 active; note: % is set by controls: 0 for no effect and ±100 for the full control effect; nearly all actives have a fitted effect of over 60% in size
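BAZ2B 50 nM plus b-H3(5-23)K14Ac 50 nM, PBS pH 7.4/0.01% Tween-20, 30 min RT; compound added (max 110 uM), 30 min RT; streptavidin donor/Ni-chelate acceptor beads 10 ug/mL final, 20 min dark; AlphaScreen read.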
TDP1 block: TDP1 (human) enzyme inhibition; Q9NUW8; recombinant TDP1, AlphaScreen DNA substrate cleavage; Potency, µM (titrated, usually from 130 µM), without a hit: at the top dose activity change, negative = inhibition, most hits filed as inhibitors; 0.28% of 350,000 active; AID 485290; note: % is set by controls: 0 for no effect and ±100 for the full control effect; nearly all actives have a fitted effect of over 40% in size
Target sequence (Q9NUW8 whole entry, looked up): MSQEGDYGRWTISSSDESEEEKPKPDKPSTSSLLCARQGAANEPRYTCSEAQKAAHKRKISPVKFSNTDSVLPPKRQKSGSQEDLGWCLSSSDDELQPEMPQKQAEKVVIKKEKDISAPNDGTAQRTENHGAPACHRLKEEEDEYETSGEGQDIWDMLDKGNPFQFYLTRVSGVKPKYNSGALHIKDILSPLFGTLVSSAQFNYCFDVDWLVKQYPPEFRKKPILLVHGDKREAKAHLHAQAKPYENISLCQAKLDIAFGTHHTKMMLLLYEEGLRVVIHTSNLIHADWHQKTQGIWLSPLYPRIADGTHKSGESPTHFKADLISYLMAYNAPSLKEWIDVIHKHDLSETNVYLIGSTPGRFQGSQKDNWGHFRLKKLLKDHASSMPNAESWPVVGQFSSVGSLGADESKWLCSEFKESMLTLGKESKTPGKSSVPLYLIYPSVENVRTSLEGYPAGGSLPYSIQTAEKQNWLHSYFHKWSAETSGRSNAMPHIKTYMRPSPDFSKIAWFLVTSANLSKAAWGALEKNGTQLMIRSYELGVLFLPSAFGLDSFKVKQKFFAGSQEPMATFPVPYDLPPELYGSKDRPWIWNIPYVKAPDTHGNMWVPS
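Here, a 5' biotin and 3' phosphotyrosine-FITC DNA oligonucleotide reports Tdp1 activity: intact substrate bridges AlphaScreen beads, while cleavage leaves a 3' phosphate and drops signal. All incubations at room temperature.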
G9a inh: inhibitors of human histone lysine methyltransferase G9a | Q96KQ7 | G9a H3K9 monomethylation, AlphaScreen, 2 h | Potency, µM (titrated, usually from 102 µM), for inactives: at the highest dose activity, negative = inhibition, actives largely listed as inhibitors | 8.8% of 350,000 active; note: % is set by controls: 0 for no effect and ±100 for the full control effect; nearly all actives have a fitted effect of over 75% in size
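Signal arises when biotinylated H3K9 peptide, once monomethylated, bridges streptavidin donor and antibody-captured acceptor beads. Enzyme at 20 nM was preincubated 15 min with test compounds; peptide 500 nM and SAM 20 uM then reacted for 2 h.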
JMJD2A Tudor inh: blocks the human JMJD2A Tudor domain. O75164. AlphaScreen JMJD2A-Tudor / H3K4me3 peptide binding. Potency, µM (series often up to 114 µM), without a hit: at the highest dose activity change, negative = inhibition, most hits filed as inhibitors. 4.4% of 390,000 active. AID 504339; note: % is set by controls: 0 for no effect and ±100 for the full control effect; nearly all actives have a fitted effect of over 50% in size
HP1b binding inh: inhibitors of HP1-beta chromodomain binding to methylated histone tails. Potency, µM (series often up to 114 µM), without a hit: at the top dose activity change, negative = inhibition, most hits filed as inhibitors. AID 540317. 0.56% of 390,000 active. AlphaScreen HP1-beta / biotin-H3K9me3 peptide binding; note: nearly all actives have a fitted effect of over 70% in size
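Compound inhibition of the preformed complex between 50 nM HP1-beta and 50 nM biotinylated H3K9me3 peptide was read by AlphaScreen. Buffer was PBS pH 7.4 with 0.01% Tween-20. Incubations ran 30 min at room temperature, with 10 ug/mL donor/acceptor beads.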
Active calls of the source: *; ? = inconclusive; · = no result shown; [ ] = dose if it differs, or a comment. Calls come from the whole dose curve; as a rule, active = well fitted curve in the direction sought with a large enough effect; inconclusive = small, poorly fitted or top-dose-only effect, or another doubt; inactive = no such curve, though single readings can be large; an effect the other way counts as inactive or inconclusive. Potency is the fitted concentration of half-maximal effect.

SMILES	Sfp PPTase inh	BAZ2B inh	TDP1 block	G9a inh	JMJD2A Tudor inh	HP1b binding inh
CCOC(=O)c1oc2ccc(S(=O)(=O)n3nc(-c4cc(OCC)c(OCC)c(OCC)c4)cc3N)cc2c1C	·	-24%	1%	-27%[59 µM]	-18%	12%
COc1cc(C(=O)NCCOc2cccc3cccnc23)cc(OC)c1OC	14%	-23%	3%	-8%[59 µM]	7%	18%
O=C(NCc1ccco1)C1CCN(C(=O)c2cc3sccc3n2Cc2ccc(F)cc2)CC1	?	?	-7%	?	?	4%
COc1ccccc1Nc1c2c(nc3ccc(NC(=O)c4cccc(OC)c4OC)cc13)CCCC2	·	-37%	12%	?	?	16%
Nc1nc2c(c(=O)[nH]1)N=C(CNc1ccc(C(=O)NC(CCC(=O)O)C(=O)O)cc1)CN2 (stereo not given)	-19%	·	·	·	·	·
Cc1cc(Cl)ccc1OCC(=O)N(Cc1ccco1)c1c(N)n(Cc2ccccc2)c(=O)[nH]c1=O	·	·	·	·	-20%	43%
CN(C)S(=O)(=O)c1ccc(C(=O)NCc2ccc3[nH]c4c(c3c2)CCCC4)cc1	8%	?	7%	45µM*	?	-10%
Cc1cc(C)c(C#N)c(SCC(=O)N2CCCCC2)n1	32µM*	0%	0%	14µM*	?	7%
COc1cccc(CNc2nc(Cl)nc3nc[nH]c23)c1	·	·	0%	·	-11%	29%
O=NN(CCCl)C(=O)NC1CCCCC1	11%	·	·	-37%[12.7 µM]	·	·
CCOC(=O)C1CCCN(C(=O)c2nn(-c3ccc(C)cc3)c(=O)n(C)c2=O)C1 (stereo not given)	·	-2%	4%	5%[59 µM]	-6%	19%[57 µM]
Cc1ccc(-c2nc3sc(C(N)=O)c(N)c3c3c2CCCC3)cc1	40µM*	-31%	-1%	-36%	-15%	46%
CN(CC(=O)N1CC=C(c2ccccc2)CC1)S(=O)(=O)c1ccc2c(c1)c(=O)n(C)c(=O)n2C	-14%	11%	1%	45µM*	-17%	43%
O=C(NCCN1CCOCC1)c1c(Cl)cccc1Cl	16%	-4%	·	2%[0.501 µM]	-7%	73%
Cc1ccc(-n2c(=S)[nH]c3sc4c(c3c2=O)CCC4)cc1	-29%	-20%	8%	45µM*	-34%	10%
CCOc1ccc(C2C(=O)N(C3CCCCCC3)CC(=O)N2Cc2ccc(C)cc2)cc1OC (stereo not given)	·	-18%	3%	-4%[59 µM]	-31%	18%
Cc1cccc(-c2nc(S(=O)(=O)c3ccccc3)c(N3CCOCC3)o2)c1	-3%	-35%	·	?	-30%	6%[57 µM]
O=C1Nc2ccccc2/C1=N\N=C\C1=C(N2CCOCC2)C(=C\c2ccccc2)/CC1	32µM*	7.1µM*	8%	?	·	·
COC(=O)c1ccc(C(=O)N(C)C2CCCN(Cc3ccccc3F)C2)nc1 (stereo not given)	11%	-32%	·	6%	-9%	31%
COc1ccc(CCNC(=O)C2CCN(C(=O)c3ccc(OC)c(OC)c3)CC2)cc1	13%	5%	·	1%	2%	21%
COc1cccc(/C=C2\SC(=S)N(N3CCOCC3)C2=O)c1OC	-20%	18µM*	11%	?	?	?
O=S(=O)(c1ccc(Cl)s1)N1CCN(C/C=C/c2ccccc2)CC1	-27%	?	6%	14µM*	1µM*	?
C=C(C)C(=O)Nc1cccc(C2=NOC3(C2)C[C@H](C(N)=O)N(C(=O)CC#N)C3)c1 (stereo not given in full)	-1%	40µM*	-8%	?	25µM*	?
CN1c2ccsc2C(O)=C(C(=S)Nc2ccc(F)c(Cl)c2)S1(=O)=O	50µM*	?	-5%	18µM*	-32%	-29%
Nc1ccccc1S(=O)(=O)Nc1cccc2cccnc12	3%	·	21%	·	56µM*	·
SMILES	Sfp PPTase inh	BAZ2B inh	TDP1 block	G9a inh	JMJD2A Tudor inh	HP1b binding inh
COc1cc(CNCCNC(=O)c2cccs2)cc(OC)c1OC	-15%	89µM*	-3%	·	28µM*	-21%
C=CCc1cccc(/C=N/c2ncn[nH]2)c1O	21%	-34%	5%	-4%[12.7 µM]	-18%[57.1 µM]	11%
O=C1c2ccccc2C(=O)N1c1cccc(=O)[nH]1	·	·	2%	·	-11%	·
Cc1cc(=O)[nH]c(N/N=C/c2ccccc2C(F)(F)F)n1	-18%	-30%	4%	?	1%	24%
Fc1ccc(-n2c(-c3ccc4c(c3)OCO4)n[nH]c2=S)cc1Cl	-9%	-27%	3%	1.4µM*	-20%[57.1 µM]	6%
COC(=O)C(C)Sc1nnc2n(-c3cccc(C)c3)c(=O)c3c4c(sc3n12)CCCC4 (stereo not given)	-9%	3%	7%	25µM*	-22%	32%
COc1ccccc1C(=O)Nc1nc2nc(C)cc(=O)n2[nH]1	·	-3%	2%	-27%[59 µM]	-30%	6%
CC(c1ccco1)N(C(=O)c1ccccc1NS(=O)(=O)c1cccc([N+](=O)[O-])c1)c1ccccn1 (stereo not given)	?	-38%	-7%	79µM*	-24%	15%
COc1ccccc1NS(=O)(=O)c1ccc(NN=C2CCCC2)c([N+](=O)[O-])c1	-1%	?	11%	25µM*	20µM*	?
Cc1cc(-c2n[nH]c(=S)n2-c2ccc(F)cc2)nn1C	-16%	-6%	·	?	25µM*	25%
COc1cccc(-n2nnnc2SCC(=O)NCc2ccco2)c1	-26%	-12%	1%	?	-13%	11%
CCOc1ccc(OCCNC2CCCC2)cc1	?	17%	4%	?	3.2µM*	?
COc1ccccc1CNc1nc(S(=O)(=O)c2ccccc2)c(Cl)s1	-22%	?	5%	?	-17%	20%
CCOC(=O)c1c(NC(=S)NC)sc2c1CC(C)(C)SC2	20µM*	-6%	5%	?	-20%	20%
CC1CCCC=CC2CC(OC(=O)CN(C)C)CC2C(O)C=CC(=O)O1 (stereo not given)	·	·	·	·	-12%	37%
NC(=O)C1CCCN(C(=S)NCc2ccc3c(c2)OCO3)C1 (stereo not given)	15%	0%	1%	50µM*	-5%	22%
COc1ccccc1CNC(=O)c1ccc2ccccc2n1	-2%	79µM*	-9%[0.0935 µM]	10%	-6%	41%
CCOC(=O)c1cccc(NC(=O)CSc2ncc3c(n2)-c2ccccc2N(C)S3(=O)=O)c1	·	0%	5%	1%[59 µM]	4%	28%
C[C@H](CO)N1C[C@H](C)[C@@H](CN(C)Cc2ccc(Cl)c(Cl)c2)Oc2c(NS(=O)(=O)c3ccc(F)cc3)cccc2C1=O	·	·	3%	·	-32%	20%
COc1ccc(/C(C)=N/N2CCCCC2)c(O)c1	7%	2%	·	8%	14%	40%
C=CCN=c1scc(-c2ccccc2)n1/N=C/c1ccccn1	-29%	28µM*	11%	?	45µM*	28µM*
